Data taken from PubChem BioAssay AID588342 (National Center for Advancing Translational Sciences (NCATS), 2011).
Screen size: about 360,000 compounds; about 25,000 (6.9%) were called active. Inconclusive results (about 9%) are left out. The call rests on the fitted dose curve; in most records, active means well fitted inhibition curve with a large enough effect; inconclusive means small, poorly fitted or top-dose-only effect; inactive means flat fitted curve, though single readings scatter. What follows is part of a selection rich in actives, with near analogues and random picks from the rest. Entries that show only a call come without a potency.

biological target: Luciferin 4-monooxygenase (Photinus pyralis) (UniProt P08659); experiment: qHTS profiling assay for firefly luciferase inhibitor/activator using purifed enzyme and Km concentrations of substrates (counterscreen for miR-21 project); details: purified FLuc, luminescence inhibition; series mostly up to 57.5 µM; further: nearly all actives have a fitted effect of over 55% in size
Sequence (P08659 whole entry, looked up): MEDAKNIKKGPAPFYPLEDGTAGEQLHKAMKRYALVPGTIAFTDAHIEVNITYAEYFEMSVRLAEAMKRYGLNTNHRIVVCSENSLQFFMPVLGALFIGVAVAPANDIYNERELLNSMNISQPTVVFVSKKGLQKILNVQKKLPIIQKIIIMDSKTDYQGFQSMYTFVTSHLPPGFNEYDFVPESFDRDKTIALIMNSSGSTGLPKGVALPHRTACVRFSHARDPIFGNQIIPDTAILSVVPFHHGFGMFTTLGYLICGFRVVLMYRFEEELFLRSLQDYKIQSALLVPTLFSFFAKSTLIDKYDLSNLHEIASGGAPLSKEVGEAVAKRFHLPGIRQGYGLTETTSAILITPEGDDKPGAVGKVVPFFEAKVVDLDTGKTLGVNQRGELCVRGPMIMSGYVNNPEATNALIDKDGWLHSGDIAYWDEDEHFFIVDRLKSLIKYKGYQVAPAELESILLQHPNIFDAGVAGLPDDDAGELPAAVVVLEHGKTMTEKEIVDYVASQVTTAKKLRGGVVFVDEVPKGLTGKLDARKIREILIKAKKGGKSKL
Procedure, shortened: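 Biochemical qHTS of compounds, final roughly 60 µM downward over six points, against 10 nM purified firefly luciferase using Km concentrations of substrates (10 uM D-luciferin, 10 uM ATP) in Tris acetate pH 7.5 buffer; luminescence output.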
Potency means the concentration at half of the fitted maximal effect.

SMILES | Potency
O=C(Cc1ccccc1)NCC1OCCc2ccccc21 (stereo unspecified) | inactive
COc1ccc(C(=O)N2CCN(c3ncccn3)CC2)cc1S(=O)(=O)N1CCOCC1 | inactive
CCc1ccccc1NC(=O)c1cnn(-c2ccc(F)cc2)c1C1CCNCC1 | inactive
COc1ccc(S(=O)(=O)N(C)CC(=O)Nc2ccc3c(c2)OCCO3)cc1OC | inactive
Cc1cc(C(=O)COc2ccc(Br)cc2F)c(C)n1C1CC1 | 13.5 µM (active)
CCOc1ccc(NC(=O)CN(C)C(=O)Cn2c(=O)cnc3ccccc32)cc1OCC | inactive
COc1ccc(OC)c(S(=O)(=O)Nc2cccc(-c3ccc4nncn4n3)c2)c1 | inactive
O=C(CCS(=O)(=O)c1cc(Br)cc2c1N(C(=O)C1CC1)CC2)Nc1ccc(Br)cc1F | inactive
CCC(=O)Nc1cccc(C2=NOC3(C2)C[C@@H](C(N)=O)N(C(=O)c2cc([N+](=O)[O-])cc([N+](=O)[O-])c2C)C3)c1 (stereo partly specified) | inactive
Cc1cccc(NS(=O)(=O)c2ccc([N+](=O)[O-])cc2)n1 | inactive
Cc1ccc(-c2nnc(SCC(=O)N/N=C/c3cccs3)n2-c2ccc(C)cc2)cc1 | inactive
Cc1ccccc1-n1c(=O)c2ccccc2n(Cc2ccc(F)cc2)c1=O | inactive
Cc1ccc(C)c(OCc2cc(C(=O)N3CCN(c4cnccn4)CC3)no2)c1 | inactive
COc1ccc(/C=C/C(=O)Nc2ccc(C34CC5CC(CC(O)(C5)C3)C4)cc2)cc1OC | 0.601 µM (active)
Cc1cc(=O)oc2ccc(OCC(=O)O)cc12 | inactive
O=C(COc1cccc(-n2cnnn2)c1)NCCC1=CCCCC1 | inactive
CCC1=Nc2cc(C(=O)NCC(C)c3ccccc3)ccc2Sc2ccc(C)cc21 (stereo unspecified) | inactive
COc1ccc(OC)c(-c2nc(C(N)=O)c3c(n2)n(-c2ccc4c(c2)OCO4)c(=O)n3C)c1 | inactive
CCCC12CN3CC(C)(CN(C1)C3c1ccccc1Cl)C2=O (stereo unspecified) | inactive
O=C(Nc1ccc(-c2nc3cc(NC(=O)c4ccccc4Cl)ccc3o2)cc1)c1ccccc1Cl | inactive
O=C(c1cc(-c2ccccc2O)on1)N1CCCC1 | 6.75 µM (active)
COc1cc(OC)cc(C(=O)NCCc2csc3nc(-c4ccccc4F)nn23)c1 | inactive
Cc1ccc(C(=O)Nc2ccc(OCc3cc(=O)n4c5c(sc4n3)CCCC5)cc2)cc1 | inactive
Cc1ccc(-n2ncc(C(=O)N(C)Cc3ccccc3)c2-n2cccc2)cc1 | inactive
CCCCn1c(N)c(N(CCOC)C(=O)c2cccc(S(=O)(=O)N(C)c3ccccc3)c2)c(=O)[nH]c1=O | inactive
CCOc1ccc(NC(=O)Cn2c(C)ccc(C#N)c2=O)cc1 | inactive

SMILES | Potency
CCc1ccc(NC(=O)C2CCCN2S(=O)(=O)c2ccc3nc(-c4ccccc4)[nH]c3c2)cc1 (stereo unspecified) | inactive
CC(=O)Nc1nc(N(C)C)nc(N(C)C)n1 | 26.9 µM (active)
COC(=O)Cc1csc(Nc2c(C)n(C)n(-c3ccccc3)c2=O)n1 | inactive
COc1ccc(/C=C/C(=O)c2ccc(NS(=O)(=O)c3ccc(C)cc3)cc2)cc1O | 6.01 µM (active)
CCOC(=O)c1c(C)nc2c(c1C)c(=O)oc1ccccc12 | 16.9 µM (active)
CCCn1c(=O)c(C(=O)Nc2cc(C)ccn2)c(O)c2ccccc21 | inactive
N#Cc1ccc(C(=O)Nc2cccc3cccnc23)c(F)c1 | inactive
COc1ccc(NC(C(=O)Nc2cccc(C(C)=O)c2)c2ccccc2)cc1 (stereo unspecified) | inactive
CCCn1nnc2sc3c(c2c1=O)CCC(C)C3 (stereo unspecified) | 15.1 µM (active)
O=C(CSc1nccn1Cc1ccc(F)cc1)NCc1ccccc1 | inactive
Cc1ccc(-c2nnc(Nc3cccc(Br)c3)c3ccccc23)cc1S(=O)(=O)NCC1CCCO1 (stereo unspecified) | inactive
O=C(O)CCC(=O)Nc1ccc(N2CCOCC2)cc1 | inactive
CC(C)c1nc2cc(C(=O)NC(C)c3cnn(C)c3)ccc2o1 (stereo unspecified) | inactive
Cc1cccc(NC(=O)c2ccccc2NC(=O)C(C)(C)C)n1 | inactive
COc1cccc(CNC(=O)CN2C(=O)CCc3cc(S(=O)(=O)N4CCOCC4)ccc32)c1 | inactive
CCCCN(C(=O)c1ccc2ccccc2c1)c1c(N)n(CCCC)c(=O)[nH]c1=O | inactive
Cc1cc(Oc2ccc(Cl)cc2)nc(SCC(=O)c2ccccc2)n1 | inactive
CCN(CC)S(=O)(=O)c1ccc(N2CCOCC2)c(NC(=O)C2CSC3(C)CCC(=O)N23)c1 (stereo unspecified) | inactive
O=C(NCCc1ccc(Cl)cc1)c1ccc2c(c1)N(Cc1ccc(F)cc1)C(=O)CS2 | inactive
CCC1(CC)NC(=O)N(CC(=O)OCC(=O)c2cc(C)c(C)cc2C)C1=O | inactive
Cc1ccc(NC(=O)c2cc3cc(C)ccc3n2C)cc1 | inactive
O=C(N/N=C/c1ccc([N+](=O)[O-])o1)c1cn(-c2ccccc2)nc1-c1ccc(F)cc1 | inactive
COc1cccc(C(=O)Nc2ccc(-c3cc(C(F)(F)F)nn3-c3ccccc3)cc2)c1 | inactive
COc1cccc(OC)c1C(=O)Nc1nnc(C(C)C)s1 | inactive
CCN(c1ncnc2c1cnn2-c1ccc(C)cc1)C1CCCCC1 | 2.13 µM (active)
O=C(CSc1ncnc2sccc12)N1CCN(C(=O)c2cccs2)CC1 | inactive

SMILES | Potency
O=C(NCC(c1ccc(Cl)cc1)N1CCOCC1)c1ccccc1F (stereo unspecified) | inactive
Cc1ccccc1C(=O)N1CCC(C(=O)Nc2ccc(S(=O)(=O)N(C)C(C)C)cc2)CC1 | inactive
O=C(CN1CCCCCC1)Nc1c(Cl)cc(Cl)cc1Cl | 15.1 µM (active)
Cc1cccc(-c2nc(Nc3ccc(O)cc3)c3ccccc3n2)c1 | 19 µM (active)
Cc1cccc(C(C)C)c1NC(=O)C(NS(=O)(=O)c1cccc2nsnc12)c1ccccc1 (stereo unspecified) | inactive
Cc1ccc(NC(=O)C(=O)NCc2ccc(/C=N/NC(=O)c3c(C)nc4cc(C)ccn34)o2)cc1 | 2.13 µM (active)
CCCCN(C)S(=O)(=O)c1ccc(C(=O)Nc2sc3c(c2C(N)=O)CC(C)(C)NC3(C)C)cc1 | inactive
COc1ccccc1N1CCN(/N=C/c2ccc(O)cc2O)CC1 | 7.57 µM (active)
CC(=O)C1(C)N(O)C(C)(C)C(c2cccs2)=[N+]1[O-] (stereo unspecified) | 0.301 µM (active)
CN(Cc1ccccc1)C(=O)COc1ccccc1 | 9.53 µM (active)
COc1ccc(Nc2ncnc3ccc(Br)cc23)c(OC)c1 | 26.9 µM (active)
CCCNC(=O)CCc1c(C)nc2c(c(C)nn2-c2ccc(C)cc2)c1C | inactive
Cc1cccc(NC(=O)Nc2ccc3c(c2)OCO3)n1 | 2.69 µM (active)
O=C(NCc1ccncc1)NC12CC3CC(CC(C3)C1)C2 | inactive
CS(=O)(=O)n1nc(-c2ccco2)nc1N | inactive
COc1ccc(CCNC(=O)CCc2ccccc2O)cc1OC | inactive
COc1ccc(-c2cc(=O)oc3cc(OCC(=O)N(C)C4CCS(=O)(=O)C4)ccc23)cc1 (stereo unspecified) | inactive
COc1cccc(NC(=O)Cn2c(=O)cc(C)c3c(C)nn(-c4cccc(F)c4)c32)c1 | inactive
O=C(NNC1=NCCC1)c1cccc(S(=O)(=O)N2CCCCC2)c1 | inactive
Nc1ccccc1SC(C[N+](=O)[O-])c1ccccc1 (stereo unspecified) | 10.7 µM (active)
O=c1c(-c2cccc(Cl)c2)c[nH]n1-c1ccccc1 | 26.9 µM (active)
Cc1c(NC(=O)Nc2ccccc2Cl)sc(=S)n1C | inactive
COc1ccccc1CCNC(=O)c1cccn1-c1nnc(N2CCCCC2)s1 | inactive
COc1ccc(C(=O)Nc2ccc3c(c2)OCO3)cc1OC | 10.7 µM (active)
O=C(NC1CC1)c1cccc(Br)c1 | inactive
COC(=O)c1ccc(NC(=O)c2cc(Cl)ccc2OC)cc1 | inactive

SMILES | Potency
O=C(CCCN1C(=O)c2ccccc2C1=O)Oc1ccc(Cl)cc1 | inactive
COCCn1c(CCC(=O)Nc2cc(C)ccc2C)nc2cccnc21 | inactive
Cc1cc(Nc2ccc(Cl)cc2)nc(N2CCOCC2)n1 | inactive
COCc1cc(C)nc2sc(C(=O)NC3CCCCC3)c(N)c12 | 16.9 µM (active)
O=C(CSc1nc2ccccc2c(=O)n1CCCO)NC1CC1 | inactive
CC12C(=O)N(c3ccccc3)C(=O)C1C(c1ccccc1)N1CCCN12 (stereo unspecified) | inactive
CCCNC(=O)c1ccc(Cn2c(SCC(N)=O)nc3ccccc3c2=O)cc1 | inactive
Cc1cc(C)c2oc(C(=O)Nc3ccc(S(=O)(=O)N4CCCCCC4)cc3)cc(=O)c2c1 | inactive
Cc1cccc(CC(=O)N2CC(=O)Nc3ccc(F)cc3C2c2ccccc2)c1 (stereo unspecified) | inactive
CCOc1ccc(-n2c(SCC(N)=O)nnc2-c2ccco2)cc1 | inactive
O=C(CC(NCc1cccnc1)C(=O)O)Nc1ccc(O)cc1 (stereo unspecified) | inactive
CCN(C(=O)CSc1nc(N)cc(=O)[nH]1)C1CCS(=O)(=O)C1 (stereo unspecified) | inactive
Cc1ccc(Cl)cc1-n1ncc2c(N3CCC(C(N)=O)CC3)ncnc21 | inactive
COc1ccc(Br)cc1C1CC(=O)Nc2c1c(C)nn2-c1nc(C)cc(C)n1 (stereo unspecified) | inactive
Cc1ccc(NC(=O)CN2C(=O)C(c3ccc(F)cc3)=NC23CCCCCC3)c(C)c1 | inactive
CCOC(=O)c1c(C)[nH]c(C)c1S(=O)(=O)N(C)CC(=O)N1CCN(c2ccccc2)CC1 | inactive
CCOc1ccc(N(CC)S(=O)(=O)N2CCCC(C(=O)Nc3ccc(C(C)=O)cc3)C2)cc1 (stereo unspecified) | inactive
COc1ccc(C)cc1N(C)C(=O)c1c(C)oc2ncnc(N3CCOCC3)c12 | inactive
CC(Sc1ncnc2c1cnn2-c1ccccc1)C(=O)Nc1ccc(N2CCOCC2)cc1 (stereo unspecified) | inactive
CCOc1ccc(Nc2nc(Cl)nc(N3CCN(c4ccc(OC)cc4)CC3)n2)cc1 | inactive
COc1ccc(OCCNC(=O)c2cc(C3CC3)nc3c2cnn3C(C)C)cc1 | inactive
Cn1c(=O)c2c(nc(Oc3ccc(C#N)cc3)n2Cc2ccc(Cl)cc2Cl)n(C)c1=O | inactive
COc1ccccc1-c1cnn2c(N3CCOCC3)cc(C)nc12 | 6.01 µM (active)
